Luciferase inh – blocks Photinus pyralis firefly luciferase activity; P08659; purified firefly luciferase, luminescence, 8 min; Potency, µM (titrated, usually from 57.1 µM), usual class: inhibitors; 72,000 compounds, 2.2% hits; AID 411; further: nearly all actives have a fitted effect of over 40% in size
Target sequence (P08659 whole entry, looked up): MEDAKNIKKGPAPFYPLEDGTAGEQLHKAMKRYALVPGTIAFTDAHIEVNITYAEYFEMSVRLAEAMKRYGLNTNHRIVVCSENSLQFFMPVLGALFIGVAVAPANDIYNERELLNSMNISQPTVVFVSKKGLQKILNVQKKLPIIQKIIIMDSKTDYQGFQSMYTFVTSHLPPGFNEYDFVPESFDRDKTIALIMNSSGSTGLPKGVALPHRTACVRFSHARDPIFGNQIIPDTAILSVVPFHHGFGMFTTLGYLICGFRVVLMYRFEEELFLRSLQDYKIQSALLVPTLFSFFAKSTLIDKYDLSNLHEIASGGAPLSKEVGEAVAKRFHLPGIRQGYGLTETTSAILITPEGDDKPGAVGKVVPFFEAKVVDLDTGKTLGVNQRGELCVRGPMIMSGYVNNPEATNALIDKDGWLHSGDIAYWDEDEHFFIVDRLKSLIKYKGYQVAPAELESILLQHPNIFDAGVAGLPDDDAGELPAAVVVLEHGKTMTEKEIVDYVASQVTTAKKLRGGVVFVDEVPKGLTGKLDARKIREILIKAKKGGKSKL
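Compounds were tested as concentration series (qHTS) against purified P. pyralis luciferase with luciferin and 10 uM ATP in 50 mM imidazole pH 7.2, 50 mM KCl, 7 mM MgCl2, 0.01% Tween 20, 0.05% BSA. Luminescence was read after 8 min at ambient temperature.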
ERK AVP block – vasopressin-driven ERK pathway inhibition. HEK293-V1b, vasopressin-stimulated pERK AlphaScreen. Potency, µM (titrated, usually from 57.5 µM), most hits filed as inhibitors. 72,000 compounds, 0.99% hits. AID 995; further: nearly all actives have a fitted effect of over 55% in size
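Overnight-seeded V1b-HEK293 cells in 1% FBS got compound, then vasopressin (25 nM final, 5 min, 37C), then lysis buffer. AlphaScreen detection of phospho-ERK; activity normalized to basal and full-stimulation controls.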
TSHR ag – TSH receptor (human) agonism; P16473; HEK293-CNG-TSHR cells (CNG channel as cAMP sensor), membrane potential dye, cAMP; Potency, µM (doses to about 57.1 µM), hits mostly activators; 73,000 compounds, 0.48% hits; active means well fitted activation curve with a large enough effect in the main read-out, with a control signal flat, not every such curve was filed as active; inconclusive means small, poorly fitted or top-dose-only effect, or a change in a side signal; inactive means no such curve, though single readings can be large or run the other way; reference of the percent scale not stated here;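 further: the control signal comes from parental cells without the receptor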
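HEK 293 cells stably expressing TSHR and a cAMP-gated CNG channel; parental CNG-only cells as counterscreen. Cells preloaded 60 min with membrane potential dye plus 100 uM RO 20-1724, then compound 30 min; fluorescence read at 590 nm.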
HEK293 cAMP cs – counter-screen for TSHR agonists: cAMP increase in parental HEK293 | parental HEK293 CNG cAMP sensor, membrane potential fluorescence | Potency, µM (titrated, usually from 57.1 µM), most hits filed as activators | 73,000 compounds, 2.5% hits | AID 938; further: nearly all actives have a fitted effect of over 55% in size
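Parental HEK 293 cells stably expressing a cAMP-gated CNG channel were loaded with membrane potential dye containing 100 uM RO 20-1724 for 60 min. Compound added for 30 min; depolarization read as fluorescence intensity at 590 nm.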
Bst PK mod – modulators of Bacillus stearothermophilus pyruvate kinase; 51,000 compounds, 1.2% hits; purified pyruvate kinase, luminescence ATP production; ribose 5-phosphate activator present at AC10; Potency, µM; in the data active means potency below about 11 µM; inconclusive means mostly about 12 µM to 25 µM;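 the screen sought inhibitors and activators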
GBA mod – alters purified human glucocerebrosidase activity; AID 360; Potency, µM; purified enzyme, resorufin glucoside fluorescence (screen aimed at inhibitors), 20 min; 48,000 compounds, 1.1% hits; in the data active means potency below about 15 µM; inconclusive means mostly about 16 µM to 33 µM;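 further: the screen sought inhibitors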
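Wild-type enzyme at 0.2 nM final in 50mM citric acid/KH2PO4, 10mM sodium taurocholate, 0.01% tween-20, pH 5.9, with resorufin beta-D-glucopyranoside at 30 uM final. Compounds titrated, 20 min at RT, red fluorescence read; AC50 from titration.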
Of the large screens only hits and unclear results are named; the others gave an inactive call. A selection: hits, their analogues and other compounds. The true share with any hit is near 6.1%. Unless noted, the call rests on the fitted dose curve; in most records, active means well fitted curve in the direction sought with a large enough effect; inconclusive means small, poorly fitted or top-dose-only effect, or another doubt; inactive means no such curve, though single readings can be large; an effect the other way counts as inactive or inconclusive.

C/C(=N/Nc1ccc2ccccc2n1)c1ccccc1O	Luciferase inh 1.3µM (no result: Bst PK mod, GBA mod)
Cc1ccccc1-c1cc(NCc2ccccc2)ncn1	ERK AVP block inconclusive, TSHR ag inconclusive, HEK293 cAMP cs inconclusive (no result: Bst PK mod, GBA mod)
COC(=O)c1ccc(C(NC(=O)OCc2ccccc2)/C(F)=C/[C@@H](C)C(=O)NCCN2CCOCC2)cc1 (stereo not given in full)	none (no result: Luciferase inh, Bst PK mod, GBA mod)
COc1ccc(Oc2ncc3nc(C)c(=O)n(C4CC4)c3n2)cc1	none (no result: Bst PK mod, GBA mod)
CN(C)c1ncc2nc(-c3cccs3)c(=O)n(C[C@H]3CCCO3)c2n1	none (no result: Bst PK mod, GBA mod)
Cc1ccc(C(=O)CSc2nnc(CNc3nc(-c4ccccc4)cs3)n2C)cc1	ERK AVP block 13µM (no result: GBA mod)
Cn1cccc1Cc1nnc(SCC(=O)N2CCCC2)n1CCc1ccccc1	ERK AVP block inconclusive (no result: Bst PK mod, GBA mod)
CCOC(=O)N1CCN(C(=O)CSc2nnc(-c3ccc(C(C)(C)C)cc3)o2)CC1	Luciferase inh 1.26µM, ERK AVP block inconclusive (no result: Bst PK mod, GBA mod)
O=C(OCC(=O)N1CCN(C(=O)c2ccco2)CC1)c1ccccc1OCc1ccc(Cl)cc1	ERK AVP block inconclusive, TSHR ag inconclusive, HEK293 cAMP cs 25µM (no result: Bst PK mod)
COc1cccc(Nc2ncc3nc(-c4cc(F)cc(F)c4)c(=O)n(CCC#N)c3n2)c1	TSHR ag inconclusive (no result: Bst PK mod, GBA mod)
Cc1ccc(-c2noc(CCC(=O)NCCN3CCc4ccccc4C3)n2)cc1	TSHR ag inconclusive, HEK293 cAMP cs inconclusive, GBA mod 15
CC(=O)N(CCP(=O)(c1ccccc1)c1ccccc1)Cc1ccco1	ERK AVP block inconclusive, TSHR ag inconclusive, HEK293 cAMP cs 32µM (no result: Bst PK mod, GBA mod)
CC(C)C[C@@H](CC(=O)N[C@@H](CCC(=O)O)CC(=O)O)NC(=O)[C@@H]1CNCC[C@H]1NC(=O)C[C@@H](NC(=O)C[C@H](CO)NC(=O)[C@@H]1CNCC[C@H]1N)C(C)C	none (no result: Luciferase inh, ERK AVP block, Bst PK mod, GBA mod)
CCOc1ccc(NC(=O)c2nnn(CC(=O)Nc3ccccc3OC)c2N)cc1	Luciferase inh 5.01µM (no result: Bst PK mod)
Cc1ccc(-c2nc(CSCC(=O)N3CCN(c4ccccn4)CC3)c(C)o2)cc1	TSHR ag inconclusive, HEK293 cAMP cs inconclusive (no result: Bst PK mod, GBA mod)
Nc1nc(N)c2nn(-c3ccc(C(=O)O)cc3)nc2n1	none (no result: Bst PK mod, GBA mod)
COc1ccccc1S(=O)(=O)Cc1ccc(C(=O)N2CCN(c3cccc(Cl)c3)CC2)o1	ERK AVP block inconclusive, TSHR ag inconclusive, HEK293 cAMP cs 5.01µM
Cc1cccc(Cc2c(C)nc3c(C(=O)NCc4ccco4)cnn3c2C)c1	TSHR ag inconclusive, HEK293 cAMP cs inconclusive
Clc1ccc([C@@H](c2ccccc2Cl)C(Cl)Cl)cc1	TSHR ag 20µM (no result: ERK AVP block, Bst PK mod, GBA mod)
COc1ccc(O)c(/C=c2/sc3nc4cc(C)c(C)cc4n3c2=O)c1	TSHR ag inconclusive, HEK293 cAMP cs 32µM
Cn1c(NCc2ccccc2O)nc2ccccc21	none
COc1cccc(-c2nnc(SCC(=O)N(C(C)C)C(C)C)o2)c1	TSHR ag inconclusive, HEK293 cAMP cs 15.8µM
CCn1c(CNc2nc(-c3ccccc3)cs2)nnc1SCC(=O)NCc1ccco1	none (no result: GBA mod)
CN(C)C[C@H]1CCC2=C(C1=O)C(c1ccc(Cl)c(Cl)c1)C1=C(CC[C@H](CN(C)C)C1=O)O2	none (no result: Bst PK mod, GBA mod)
Cn1c(CNc2ccc(Cl)cc2)nc2ccccc21	Luciferase inh 13µM, ERK AVP block inconclusive
COc1ccc(NC(=O)Nc2ccc(N(C)C)cc2)cc1	Luciferase inh 13µM (no result: Bst PK mod)
CCOC(=O)c1ccc(NC(=O)C2CCN(S(=O)(=O)CC)CC2)cc1	none
Cc1ccc(C(=O)Nc2cccc(C(=O)O)c2)cc1S(=O)(=O)N1CCCCC1	Luciferase inh 12.6µM (no result: Bst PK mod, GBA mod)
CC(=O)OC[C@H]1O[C@@H](CCO/N=C2/[C@H]3O[C@@H]3[C@@H](O)[C@H]3[C@H]2CCn2c(=O)n(-c4ccccc4)c(=O)n23)C=C[C@@H]1OC(C)=O	none (no result: Bst PK mod, GBA mod)

Screening data (PubChem BioAssay)
